CF NFkB block = inhibitors of cystic fibrosis induced NF-kB | KKLEB NF-kB-GFP reporter, PAF-induced, GFP fluorescence overnight | inhibition, % at 5 µM | 0.86% of 360,000 active;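 active = at least 50% inhibition at 5 µM, scaled per plate between neutral and stimulator controls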;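 also: PAF is a Pseudomonas aeruginosa culture filtrate used as stimulus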
TROY signal inh = inhibitors of TROY-dependent NF-kB signaling. Q293 LMP1-TROYcd NF-kB luciferase reporter, 4 h. inhibition, % at 10 µM. 0.98% of 360,000 active;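 active = compounds whose plate-normalised and pattern-corrected inhibition of the luciferase reporter signal at the single screening dose is 50% or more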
LGR2 inh = inhibitors of bursicon-induced Drosophila LGR2 receptor cAMP signaling; HEK293 LGR2, CRE-luciferase, bursicon-stimulated, 4 h; inhibition, % at 9.99 µM; 0.35% of 380,000 active;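 active = drop in luminescence signal, shown as inhibition above about 50% in the replicate tests, limit read from the data, passing the limit was not always enough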;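 also: agonist challenge used bursicon conditioned medium at about half maximal strength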
EWS-Fli inh = blocks EWS/Fli oncoprotein-driven transcription | AID 651661 | 0.67% of 350,000 active | inhibition, % at 12.6 µM | A673 NR0B1-luciferase reporter, viability-normalised;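 active = mean inhibition of at least 50% after viability correction, with every replicate also passing that limit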;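 also: firefly luciferase signal divided by Alamar Blue viability fluorescence both relative to DMSO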
KKLEB tox = reduces viability of KKLEB cystic fibrosis airway cells; KKLEB CF airway cells viability, ATPlite luminescence, overnight; stronger effect = lower value; cells stimulated with P. aeruginosa culture filtrate; activity change (cytotoxicity), % at 5 µM; 0.36% of 360,000 active;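 active = corrected activity change at or below -50% at 5 µM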
TWEAK Fn14 block = inhibitors of TWEAK-Fn14 interaction signaling; TWEAK-stimulated Fn14 reporter cells, luciferase luminescence, 8 h; 2% of 360,000 active; AID 1159606; inhibition, % at 10 µM; in the data active = inhibition above about 50%
A number is an active result; i = inactive; ? = inconclusive; nt = no result given; ! = repeats disagree. Only some compounds are listed: those with a hit (about 2.6% of all), similar ones and a draw of the others.

SMILES	CF NFkB block	TROY signal inh	LGR2 inh	EWS-Fli inh	KKLEB tox	TWEAK Fn14 block
CCCC(=O)Nc1ccc2c(c1)C(=O)N(C)C[C@@H](OC)[C@@H](C)CN(Cc1ccccc1)[C@H](C)CO2	nt	nt	i	i	nt	nt
CCCC(=O)Nc1ccc2c(c1)C(=O)N(C)[C@H]1CC[C@@H](CC(=O)N3CCCCC3)O[C@@H]1CO2	nt	nt	i	i	nt	nt
Nc1c(C(=O)N2CCOCC2)sc2nc3c(cc12)CCCC3	i	i	71	i	i	i
O=C(NC1=C(Nc2ccc(Cl)cc2)C(=O)c2ccccc2C1=O)c1ccccc1	i	i	nt	i	i	i
Cc1ccc2[nH]c(CNC(=O)C3CCCCC3)cc2c1	i	53	i	i	i	72
CNC[C@@H](CC1CCCCC1)NC[C@H](CC(C)C)NCCc1cccc(C(F)(F)F)c1	i	i	102.7	i	-72.0	i
O=C(CCN1CCCCC1)N[C@@H]1CC[C@@H](CCNC(=O)c2cc(Cl)cc(Cl)c2)O[C@@H]1CO	nt	nt	i	i	nt	nt
O=C(CSc1nnc(-c2ccccc2)n1Cc1ccccc1)NNC(=O)c1ccccc1O	i	i	i	78.6	i	i
CCCCCCCCO	i	i	i	i	i	i
O=C(Cn1ncc(Cl)c(Cl)c1=O)N1CCOCC1	i	i	100	i	i	81
CC(C)(C)C(=O)Nc1ccc(Sc2ccc([N+](=O)[O-])cc2)cc1	i	i	i	i	i	51
C[C@@H]1CCCCO[C@H](CN(C)C(=O)Cc2ccccc2)[C@H](C)CN([C@H](C)CO)C(=O)c2cc(NC(=O)CCC(F)(F)F)ccc2O1	nt	nt	i	i	nt	nt
CC(C)NC(=O)N(C)C[C@@H]1Oc2ccc(NC(=O)CCN3CCOCC3)cc2C(=O)N([C@@H](C)CO)C[C@@H]1C	nt	nt	i	i	nt	nt
CC1=NN(C(N)=S)C(=O)C1N=Nc1cccc(C)c1 (stereo not given)	i	i	i	i	i	i
CC(C)C#Cc1ccc2c(c1)O[C@H](CN(C)Cc1cncnc1)[C@H](C)CN([C@@H](C)CO)S2(=O)=O	nt	nt	i	i	nt	nt
N#CCSc1nc2sc3c(c2c(=O)n1C1CCCCC1)CCCC3	i	i	nt	nt	i	58.4
COc1ccc2cc(C)c3nnc(SCC(=O)Nc4nc(-c5ccccc5)cs4)n3c2c1	i	i	nt	nt	-52.2	i
CN(C)c1ccc(/C=C(\C#N)c2ccccn2)cc1	i	74.4	93.5	nt	-90.8	93.6
CNC[C@H]1Oc2cc(-c3ccc(C(=O)N(C)C)cc3)ccc2S(=O)(=O)N([C@H](C)CO)C[C@@H]1C	nt	nt	i	i	nt	nt
O=[N+]([O-])c1ccc(O)c(/C=N/Nc2ccc(Cl)nn2)c1	62	i	nt	nt	-81	i
CCCC(=O)Nc1ccc2c(c1)OC[C@H](C)N(C(=O)c1ccncc1)C[C@@H](C)[C@H](OC)CN(C)C2=O	nt	nt	i	i	nt	nt
C[C@H](O)C#Cc1ccc([C@H]2[C@H]3CN(CC4CC4)CCCCN3[C@H]2CO)cc1	nt	nt	i	i	nt	nt
COc1ccc(/C=C/C(=O)c2ccc(O)cc2)cc1COc1ccc(F)cc1	i	i	i	i	i	54.6
C#CCN(C[C@@H]1[C@@H](OC(=O)NCCCCCC)[C@@H](OC(=O)NCCCCCC)Cn2c(=O)ccc(=O)n21)S(=O)(=O)c1ccc(C)cc1	87.1	88.0	?	66.5	-88.7	106.5
COc1ccc(CN(C)C[C@H]2OCCCC[C@H](C)Oc3ccc(NC(=O)Nc4cccc5ccccc45)cc3C(=O)N([C@H](C)CO)C[C@H]2C)cc1	nt	nt	i	70	nt	nt
SMILES	CF NFkB block	TROY signal inh	LGR2 inh	EWS-Fli inh	KKLEB tox	TWEAK Fn14 block
CC(C)c1cc(C(=O)NNC(=S)NC2CCCCC2)cs1	i	i	i	i	i	50
COc1ccc(S(=O)(=O)Nc2cccc3c2O[C@H](CN(C)Cc2ccc(C(F)(F)F)cc2)[C@H](C)CN([C@H](C)CO)C3=O)cc1	nt	nt	i	i	nt	nt
O=C(C[C@H]1C=C[C@H](NS(=O)(=O)c2ccccc2)[C@H](CO)O1)NCc1ccncn1	nt	nt	i	i	nt	nt
C[C@H](CO)N1C[C@H](C)[C@H](CN(C)S(=O)(=O)c2ccc(F)cc2)OCc2cnnn2CCCC1=O	i	i	i	i	i	101.7
CCc1ccc(-c2nc(CS(=O)CC(=O)NCc3ccccc3)c(C)o2)cc1 (stereo not given)	i	i	i	i	i	57.4
N#C[C@@H]1[C@H](c2ccc(-c3cccc(F)c3)cc2)[C@@H](CO)N1S(=O)(=O)c1cccc(F)c1	nt	nt	i	i	nt	nt
COCCNC(=O)c1cc(-c2ccncc2)nc2ccc(S(=O)(=O)N3CCOCC3)cc12	i	64	i	i	i	i
C[C@@H]1CN([C@@H](C)CO)C(=O)Cc2cc(NC(=O)Nc3ccc(C(F)(F)F)cc3)ccc2O[C@H]1CN(C)CC1CCCCC1	nt	nt	i	59	nt	nt
CO[C@H]1CN(C)C(=O)c2ccc(NC(=O)c3ccccc3F)cc2OC[C@H](C)NC[C@H]1C	nt	nt	i	i	nt	nt
CO[C@@H]1CN(C)C(=O)c2ccc(NC(=O)C3CCCC3)cc2OC[C@H](C)N(S(C)(=O)=O)C[C@H]1C	nt	nt	i	i	nt	nt
CC(C)NC(=O)N(C)C[C@@H]1OCCCC[C@@H](C)Oc2ccc(NS(=O)(=O)c3ccc(Cl)cc3)cc2C(=O)N([C@@H](C)CO)C[C@@H]1C	nt	nt	i	i	nt	nt
COc1cccc(C(=O)O/N=C(\N)c2ccccn2)c1	i	79	101	i	i	101
O=C(NCC[C@@H]1CC[C@@H](NS(=O)(=O)Cc2ccccc2)[C@@H](CO)O1)C1CCCCC1	nt	nt	i	i	nt	nt
COc1ccc(-c2oc3ccc(-c4ccc(OC)nc4)cc3c2-c2ccc(OC)cc2)cc1	i	i	i	i	i	i
COc1ccc(-c2ccc3c(c2)S(=O)(=O)c2cccc(C(=O)NCCOc4ccccc4Cl)c2C3=O)cc1OC	i	54.0	i	57.9	i	i
O=C(Cc1cccs1)Nc1nc2c(ccc3ccccc32)s1	i	i	i	nt	i	50.3
N#C/C(=N\Nc1ccc(S(=O)(=O)N2CCCCC2)cc1)C(N)=S	i	i	i	i	i	50
COc1cccc2cc(C(=O)N3CCc4ccccc43)c(=O)oc12	i	i	nt	nt	i	50
COc1ccc(OC)c(NC(=O)c2cccc(N3C(=O)C4C5CCC(C5)C4C3=O)c2)c1 (stereo not given)	i	i	i	i	i	i
CC(C)NC(=O)Nc1ccc2c(c1)CC(=O)N([C@@H](C)CO)C[C@@H](C)[C@@H](CN(C)CC1CC1)O2	nt	nt	i	nt	nt	nt
Cc1ccc(-c2cnc3ccccc3n2)cc1C	i	i	i	?	i	73
O=C(COC(=O)C12CC3CC(CC(O)(C3)C1)C2)Nc1ccc(Br)cc1F	i	58	i	i	i	i
CO[C@@H]1CN(C)C(=O)c2ccc(NC(=O)NC3CCCCC3)cc2OC[C@@H](C)N(C)C[C@H]1C	nt	nt	i	i	nt	nt
